# KLK7 zymogen act: proKLK7 (human) activation, primary screen. P49862. AID 652039. activation, % at 7 µM. purified proKLK7, EDANS-DABCYL substrate fluorescence; 100% is mature enzyme control, 0% vehicle. 370,000 compounds, 0.9% hits;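 active = activation above the mean of all tested compounds plus 3 SD, computed per campaign excluding outliers beyond control limits, cut at about 13% in these data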
# Target sequence (P49862 whole entry, looked up): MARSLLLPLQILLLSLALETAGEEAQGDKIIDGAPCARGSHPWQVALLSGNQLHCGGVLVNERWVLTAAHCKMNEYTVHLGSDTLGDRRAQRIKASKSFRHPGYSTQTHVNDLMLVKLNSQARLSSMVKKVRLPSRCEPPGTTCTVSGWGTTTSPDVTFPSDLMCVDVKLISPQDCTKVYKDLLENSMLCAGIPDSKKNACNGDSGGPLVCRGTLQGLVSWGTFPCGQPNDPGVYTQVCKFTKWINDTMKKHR
# ADAM17 inh: inhibits human ADAM17; P78536; recombinant ADAM17, EDANS/DABCYL FRET peptide cleavage; inhibition, % at 6.95 µM; 370,000 compounds, 0.83% hits; AID 720648;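 active = inhibition above the mean of compounds lying between control limits plus 3 SD, set per campaign, cut at about 8.5% in these data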;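 note: 0% = DMSO-only wells as the low control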
# V-ATPase pHluor: regulators of yeast V-ATPase proton transport; 350,000 compounds, 0.37% hits; S. cerevisiae, pHLuorin cytosolic pH fluorescence; AID 504577; response, % at 10 µM; in the data active = response mostly above about 7.3%, no sharp cut-off; inactive = mostly below about 5.4%; note: actives read high
# ADAM10 inh: ADAM10 inhibition, QFRET primary screen; O14672; recombinant ADAM10, EDANS/DABCYL FRET peptide cleavage, 3 h; inhibition, % at 7 µM; 370,000 compounds, 0.62% hits; AID 720582;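 active = inhibition above a per-campaign cutoff equal to the mean of compounds falling between control-based bounds plus 3 SD, cut at about 20% in these data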;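 note: 0% = DMSO wells while the 100% control is not disclosed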
# ADAM10 confirm: human ADAM10 inhibition, confirmation; ADAM10 QFRET peptide cleavage, EDANS fluorescence; shares compounds with ADAM10 inh; inhibition, % at 6.95 µM; 2,100 compounds, 1% hits;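 active = inhibition above about 20% chosen separately for each screening run, limit read from the data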;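 note: 0% = DMSO wells and 100% = marimastat wells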
# ADAM17 counter: inhibits human ADAM17 in ADAM10 exosite counter-screen; shares compounds with ADAM10 inh; ADAM17 QFRET peptide cleavage, EDANS fluorescence; inhibition, % at 6.95 µM; 2,100 compounds, 0.5% hits; AID 743214;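 active = mean triplicate inhibition above the solvent-only control wells' mean plus 3 SD, cut at about 12% in these data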;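 note: 0% = DMSO wells and 100% = marimastat wells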
# * marks the source's active call; other numbers are inactive results; . = no result given. In the library only some 2.3% were active in any assay of this set; here they are far more common.
SMILES,KLK7 zymogen act,ADAM17 inh,V-ATPase pHluor,ADAM10 inh,ADAM10 confirm,ADAM17 counter
Cc1cccc(N2CCN(S(=O)(=O)c3ccc4c(c3)NC(=O)CS4)CC2)c1C,0,8,1,23*,8,2
C=CCNC(=O)C1CCN(c2cncnc2)CC1,0,-6,.,-17,.,.
CC(=O)O[C@H]1C[C@@H](n2cnc3c(Cl)ncnc32)[C@@H]2OC(C)(C)O[C@@H]21,0,0,.,-4,.,.
COC(=O)CC#C[C@H](C)[C@@H](NS(C)(=O)=O)C(C)(C)COCc1ccccc1,0,-1,.,-10,.,.
C[C@@H]1CN([C@H](C)CO)S(=O)(=O)c2ccc(Br)cc2O[C@@H]1CN(C)C(=O)Nc1ccc(C(F)(F)F)cc1,0,0,0,5,.,.
CC(C)CC(COCc1ccc(C(F)(F)F)cc1)N1CCN(C(=O)c2ccc(C(F)(F)F)cc2)CCC1=O (stereo not given),0,7,1,27*,0,1
CCOC(=O)Cn1cc(-c2ccccc2)nn1,0,-3,-2,-11,.,.
Cc1ccc(SCCC(=O)OCC(=O)Nc2ccc(C(N)=O)cc2)cc1,0,-4,1,95*,0,0
Cc1onc(-c2ccccc2)c1-c1nnc(COC(=O)c2ccc(O)cc2)o1,0,7,-1,22*,0,0
O=C(Nc1ccn(Cc2c(F)c(F)cc(F)c2F)n1)c1ccc(COc2ccccc2Cl)cc1,.,.,0,.,.,.
COc1ccc(-c2n[nH]c(C(F)(F)F)c2-c2cc3ccccc3o2)c(O)c1,-2,4,-3,22*,21*,10
COc1ccc(CC(=O)N/N=C/c2cccn2-c2ccc([N+](=O)[O-])cc2)cc1OC,-1,8,4,21*,0,0
CCOC(=O)c1nn(-c2ccc(F)cc2)cc1O,-4,0,7,-9,.,.
CC(C)C[C@H](NC(=O)c1nc[nH]c1C(=O)NC(c1ccccc1)c1ccccc1)C(=O)OCc1ccccc1,0,7,-3,23*,17,6
O=C(OCc1ccccc1Cl)c1cc([N+](=O)[O-])ccc1N1CCOCC1,0,8,-2,20*,3,0
Cc1cc(O)cc(=O)n1-c1ccc(Cl)c(C(F)(F)F)c1,0,-1,.,-2,.,.
Fc1cccc(Cn2ccc3ccc(-c4ccc5ccn(Cc6cccc(F)c6)c5c4)cc32)c1,-3,-6,.,-15,.,.
C[C@@H]1CN([C@H](C)CO)C(=O)c2cc(NC(=O)Nc3ccccc3)ccc2O[C@@H](C)CCCCO[C@H]1CN(C)S(=O)(=O)c1ccc(F)cc1,.,8,.,20*,6,2
COc1ccc(C2C(C(=O)Nc3cc(Cl)ccc3F)CCC(=O)N2c2ccc(OC)cc2)cc1 (stereo not given),0,4,.,7,.,.
CCOC(=O)Nc1ccc2c(c1)[C@]1(CC(=O)N(CC(C)C)C1c1ccccc1)C(=O)N2C (stereo not given in full),-1,-3,.,-5,.,.
Cc1nn(CCCC(=O)Nc2cc(Oc3ccc(F)cc3)cc([N+](=O)[O-])c2)c(C)c1[N+](=O)[O-],0,6,3,26*,5,2
O=c1[nH]c(C2CCN(S(=O)(=O)/C=C/c3ccccc3)CC2)nc2c1nnn2Cc1ccc(F)cc1,0,8,1,29*,2,2
O=C1C=C(c2cccc3c2Oc2ccccc2S3)C[C@@H](c2ccc3c(c2)OCO3)C1,-1,-1,.,-1,.,.
CCOc1nc(N2CCOCC2)nc(C)c1[N+](=O)[O-],0,1,-4,20*,1,0
CC(C)CC(COCc1cccc(C(F)(F)F)c1)N1CCN(C(=O)c2cccc(C(F)(F)F)c2)CCC1=O (stereo not given),1,7,-2,21*,3,0
SMILES,KLK7 zymogen act,ADAM17 inh,V-ATPase pHluor,ADAM10 inh,ADAM10 confirm,ADAM17 counter
Nc1nnnn1/N=C/c1ccc(O)cc1,-6,-17,-4,-51,.,.
C=CCN1C(=O)[C@@H](CC(=O)NCc2ccc(C)o2)[C@]2(C(=O)OCC)CCCCC/C=C/12,0,2,.,1,.,.
O=S(=O)(Nc1cccc2cccnc12)c1ccc(S(=O)(=O)N2CCCC2)cc1,0,5,-6,22*,3,2
COc1cccc(CNC(=S)OC2CCC23CCC(c2ccccc2)CC3)c1 (stereo not given),-1,0,.,-10,.,.
N#Cc1ccc(CN(Nc2ccccc2)c2ccccc2)cc1,6,8,1,27*,5,2
COC(=O)[C@]12C[C@H](CC(=O)NCc3ccc(C)o3)C(=O)N(Cc3ccc(Cl)cc3Cl)C1=C[C@H](C(C)C)O[C@@H]2C1CC1,0,2,.,8,.,.
N#CC1CCN(c2nc(-c3ccc(Br)cc3)cs2)CC1,.,2,.,2,.,.
O=c1[nH]c(C2CCN(S(=O)(=O)c3ccc(F)cc3)CC2)nc2c1nnn2Cc1ccc2c(c1)OCCO2,0,1,1,23*,2,1
CCOC(=O)[C@@]12CCCC3=C1N(CCC3)C(=O)[C@H]2CC(=O)N1CCCC1,0,-1,.,-4,.,.
O=C(NC1=N[C@@]2(C=C3CCCCC3n3c(=O)n(-c4ccccc4)c(=O)n32)[C@H](Cc2ccccc2)N1Cc1ccccc1)c1ccccc1 (stereo not given in full),0,9.7*,.,20*,9,6
NC(=O)[C@@H]1CCCN1C(=O)[C@@H](Cc1ccccc1)NC(=O)[C@H]1O[C@@H](n2ccc(=O)[nH]c2=O)[C@H](O)[C@@H]1O,0,-2,.,-4,.,.
CCCOc1ccc(C(=O)CCC(=O)OCC(=O)N2CCN(S(=O)(=O)c3ccc(C)cc3C)CC2)cc1,0,8,2,21*,5,1
Cn1c(NCc2cc(Br)ccc2O)nc2ccccc21,0,5,-2,21*,1,0
Cc1ccc(C(=O)COC(=O)c2cccc(NC(=O)c3ccc([N+](=O)[O-])cc3[N+](=O)[O-])c2)cc1,-1,4,2,25*,6,1
COc1ccc(OC)c(CNc2ccc([N+](=O)[O-])cc2C)c1,0,5,0,11,.,.
Cc1cc(C)c(C#N)c(SCc2ccccc2)n1,0,8,0,23*,1,1
O=C(CSc1nnc(-c2ccc(Cl)cc2)n1Cc1ccco1)Nc1cccc2ccccc12,0,-1,.,-11,.,.
Cc1cc(N2CCCC2)ccc1/C=C1\NC(=S)N(C)C1=O,0,4,0,25*,2,0
O=C(NN1C(=O)C2C(c3ccccc3)C=CC(c3ccccc3)C2C1=O)c1cccc(Br)c1 (stereo not given),0,8,-3,21*,10,5
O=C(Nc1ccc([N+](=O)[O-])cc1)N1CCc2ccccc2C1,0,7,-5,22*,-1,0

# Source: PubChem (several laboratories)
